Screening results deposited in PubChem BioAssay by Johns Hopkins Ion Channel Center.
Sampled rows, rich in hits. Any-hit rate of the full collection: about 1.6%.
KCNQ2 pot = KCNQ2 (rat) channel potentiation | CHO-K1 KCNQ2, FluxOR thallium flux fluorescence; active compounds read high | O88943 | hit rate 0.54% among 310,000 | B-score at 10 µM;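 active = fluorescence ratio B-score at least 3 SD of library B-scores, with initial fluorescence B-score within 3 of them, cut at about 5.3 in these data; same plate scores as AID 2156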;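 also: B-score of peak minus minimum over baseline fluorescence ratio after K+ and Tl+ stimulus; positive B-score means potentiation of KCNQ2 with more thallium influx and brighter signal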
Target sequence (O88943 whole entry, looked up): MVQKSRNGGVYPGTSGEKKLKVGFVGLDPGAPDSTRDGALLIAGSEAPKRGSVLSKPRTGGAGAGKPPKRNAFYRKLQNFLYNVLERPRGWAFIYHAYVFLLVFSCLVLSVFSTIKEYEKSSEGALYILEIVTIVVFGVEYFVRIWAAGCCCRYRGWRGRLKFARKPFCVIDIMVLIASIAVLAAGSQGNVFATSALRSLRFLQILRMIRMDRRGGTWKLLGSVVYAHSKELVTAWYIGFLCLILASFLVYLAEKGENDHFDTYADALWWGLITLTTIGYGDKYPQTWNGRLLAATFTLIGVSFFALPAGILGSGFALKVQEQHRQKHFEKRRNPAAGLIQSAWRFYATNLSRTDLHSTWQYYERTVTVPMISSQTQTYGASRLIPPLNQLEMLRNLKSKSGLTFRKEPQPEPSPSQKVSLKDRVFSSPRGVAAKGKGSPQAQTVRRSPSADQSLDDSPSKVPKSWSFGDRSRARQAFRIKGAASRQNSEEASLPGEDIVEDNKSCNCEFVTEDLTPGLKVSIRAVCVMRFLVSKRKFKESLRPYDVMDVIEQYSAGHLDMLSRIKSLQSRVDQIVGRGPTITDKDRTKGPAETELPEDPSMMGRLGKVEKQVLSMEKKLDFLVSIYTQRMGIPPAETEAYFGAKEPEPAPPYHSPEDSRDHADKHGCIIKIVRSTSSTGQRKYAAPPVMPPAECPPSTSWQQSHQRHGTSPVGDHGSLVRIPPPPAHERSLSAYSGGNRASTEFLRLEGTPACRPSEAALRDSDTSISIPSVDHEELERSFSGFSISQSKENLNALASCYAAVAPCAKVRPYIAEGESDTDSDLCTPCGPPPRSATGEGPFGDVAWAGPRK
KCNQ2 inh = KCNQ2 (rat) channel inhibition. O88943. CHO-K1 KCNQ2, FluxOR thallium flux, 20 min; active compounds read low. B-score at 10 µM. hit rate 1.1% among 310,000. AID 2156;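 active = fluorescence ratio B-score at most minus 3 library SDs, with starting brightness B-score within 2 library SDs, cut at about -5.5 in these data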
Kir21 conf inh = confirmation of mouse Kir2.1 potassium channel inhibitors; AID 2032; Tl flux remaining, % of negative control (active compounds read low), % at 10 µM; Kir2.1-expressing cells, FluxOR thallium flux fluorescence; active compounds read low; shares compounds with KCNQ2 pot; hit rate 41% among 2,300;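 active = Primary-screen hit whose thallium flux fell at least 3 control SD below untreated wells in both duplicates, with normal baseline fluorescence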;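 also: 0% = blank wells without stimulus and 100% = stimulated no-compound controls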
HEK293 Tl flux = alters thallium flux in parental HEK293 cells, Kir2.1 counter-screen. hit rate 19% among 2,300. shares compounds with KCNQ2 pot. FluxOR thallium flux fluorescence; 0% = unstimulated blank wells. FluxOR signal as % of negative control (100 = no effect), % at 10 µM;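 active = dye signal at least 3 control SD above or below untreated wells in both duplicates, raw fluorescence within 3, either direction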;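 also: percent is based on the flux ratio of peak minus minimum fluorescence over baseline F0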
CHO-K1 Tl ctr = alters thallium flux in parental CHO-K1 cells, KCNQ2 counter-screen; shares compounds with KCNQ2 pot; FluxOR thallium flux fluorescence; zero = vehicle mean+3SD, 100% = vehicle-minus-blank window; activity increase over 3SD of controls, % at 10 µM; hit rate 43% among 1,200; AID 2282;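 active = signal rise of at least 3 SD above the untreated control mean, in both duplicate wells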;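 also: counter screen of KCNQ2 potentiator hits so any rise reflects channel-independent effects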
KCNQ1 pot spec = selectivity of KCNQ2 potentiators: effect on human KCNQ1; CHO KCNQ1 stable, FluxOR thallium flux fluorescence; beyond 3SD, as % of vehicle-control signal; hit rate 28% among 1,200; activation over 3SD threshold, % at 10 µM; shares compounds with KCNQ2 pot;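 active = fluorescence ratio rise of at least 3 SD of vehicle wells above their mean, in both replicate wells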;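 also: 0% = vehicle mean plus 3 SD and 100% = vehicle minus unstimulated blank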
KCNQ2 pot conf = rat KCNQ2 channel potentiator confirmation; shares compounds with KCNQ2 pot; CHO-KCNQ2 cells, FluxOR thallium flux fluorescence; potentiation, less the hit threshold, % at 10 µM; hit rate 68% among 1,200;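 active = fluorescence ratio rising 3 SD or more over the vehicle control mean in both replicates, plus primary screen hit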;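 also: peak minus minimum thallium fluorescence divided by baseline after K/Tl stimulus; 0% = vehicle mean plus 3 SD and 100% = vehicle minus unstimulated blank difference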
Kir21 spec = selectivity of KCNQ2 potentiators: effect on mouse Kir2.1; shares compounds with KCNQ2 pot; HEK293 Kir2.1, FluxOR thallium flux fluorescence; activity over 3SD threshold, % at 10 µM; hit rate 2% among 1,200;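 active = fluorescence ratio rise of at least 3 SD above the vehicle-control mean, seen in both replicates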;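 also: 0% = vehicle mean plus 3 SD and 100% = vehicle minus no-stimulus blank window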
KCNQ2 W236L MoA = rat KCNQ2 W236L mutant potentiation by KCNQ2 potentiators; shares compounds with KCNQ2 pot; CHO KCNQ2-W236L, automated patch clamp current; current increase over 3SD of negative controls (%), active compounds read high, % at 25 µM; hit rate 10% among 940;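 active = current increase at least 3 SD of the untreated controls above them in both duplicate recordings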
* marks the source's active call; other numbers are inactive results; i = inactive; nt = not tested or not shown.

SMILES	KCNQ2 pot	KCNQ2 inh	Kir21 conf inh	HEK293 Tl flux	others
c1ccc(N(c2ccccc2)c2nc(N3CCCC3)nc(-n3ccnc3)n2)cc1	nt	i	nt	nt
CC1(C)CC(=O)C(C(C2=C(O)CC(C)(C)CC2=O)c2ccco2)C(=O)C1 (stereo not given)	5.4*	i	i	i	CHO-K1 Tl ctr=135*;KCNQ1 pot spec=-10;KCNQ2 pot conf=42*;Kir21 spec=-44;KCNQ2 W236L MoA=i
Cc1c(O)ccc(NS(=O)(=O)c2ccccc2)c1C	nt	i	nt	nt
CCOC(=O)c1nc(C)sc1-c1ccnn1S(=O)(=O)c1cccc(Cl)c1	nt	i	nt	nt
Fc1ccc(Nc2nnc(C(F)(F)F)s2)cc1Cl	7.2*	i	i	i	CHO-K1 Tl ctr=-4;KCNQ1 pot spec=76*;KCNQ2 pot conf=16*;Kir21 spec=-30;KCNQ2 W236L MoA=i
COC(=O)c1cc2cc(Cl)ccc2nc1SC	1.4	i	nt	nt
O=C(N/N=C/c1ccco1)c1cc(-c2ccc3ccccc3c2)n[nH]1	9.2*	i	i	i	CHO-K1 Tl ctr=54*;KCNQ1 pot spec=-13;KCNQ2 pot conf=32*;Kir21 spec=-27;KCNQ2 W236L MoA=i
CCCN1CCN(CCCNC(=O)c2ccc3c(=O)n(CCc4ccccc4)c(=O)[nH]c3c2)CC1	nt	i	nt	nt
CN1C(=S)SC2CS(=O)(=O)CC21C (stereo not given)	nt	i	nt	nt
C/C(N)=C(/C#N)C(=O)CSc1nc2ccccc2c(=O)n1Cc1ccc(C)cc1	nt	i	nt	nt
O=C(COC(=O)c1ccccc1Nc1ccc(SC(F)F)cc1)NCc1ccco1	0.13	i	nt	nt
COc1ccc(-n2c(C)cc(/C=C3\SC(=S)NC3=O)c2C)cc1	nt	i	nt	nt
O=C(NCc1ccccc1)c1ccc(N2CCC3(CC2)CC(c2ccc(Cl)cc2)=NO3)c([N+](=O)[O-])c1	nt	i	nt	nt
Cc1ccc(C(C)C)c(OCC(O)CN2CCc3ccccc3C2)c1 (stereo not given)	nt	i	63%*	i
c1ccc2c(c1)nc(N1CCOCC1)c1nncn12	nt	i	nt	nt
COc1ccc(OC)c(S(=O)(=O)Nc2cccc3ccc(O)cc23)c1	0.59	i	nt	nt
CC(CCc1ccccc1)NC(=S)NC(=O)c1ccco1 (stereo not given)	5.6*	i	i	183%*	CHO-K1 Tl ctr=-26;KCNQ1 pot spec=-14;KCNQ2 pot conf=-3;Kir21 spec=-36;KCNQ2 W236L MoA=i
CN(C)S(=O)(=O)c1cccc(COC(=O)Cc2c(F)cccc2Cl)c1	0.44	i	nt	nt
O=C(CSc1nc(-c2ccco2)cc(C(F)(F)F)n1)N1CCN(Cc2ccccc2)CC1	23*	i	i	i	CHO-K1 Tl ctr=81*;KCNQ1 pot spec=-3;KCNQ2 pot conf=42*;Kir21 spec=-47;KCNQ2 W236L MoA=i
O=C(Nc1ccc(F)cc1)/C(=C1/CCCCCN1)[N+](=O)[O-]	nt	i	nt	nt
O=C(C(=S)N1CCOCC1)c1c[nH]c2ccccc12	0.06	i	nt	nt
O=C(O)CS(=O)(=O)c1ccc(C(F)(F)F)cn1	1.6	i	nt	nt
N#Cc1ccccc1NC(=O)CN(Cc1ccccc1)Cc1ccccc1	nt	i	nt	nt
CCC(C)NS(=O)(=O)c1cc2c3c(c1)CCN3C(=O)CC2 (stereo not given)	nt	i	nt	nt
O=C(O)C1(P(=O)(c2ccc(Cl)cc2)c2ccc(Cl)cc2)CC1	0.44	i	nt	nt
SMILES	KCNQ2 pot	KCNQ2 inh	Kir21 conf inh	HEK293 Tl flux	others
CCCCN(C(=O)c1ccc(N(C)S(=O)(=O)c2ccc(C)cc2)cc1)c1c(N)n(CCCC)c(=O)[nH]c1=O	0.01	i	nt	nt
COc1ccc(C(=O)c2c(-c3cccc(C)c3)oc3ccc(N4CCOCC4)cc23)cn1	nt	i	nt	nt
Oc1c(CN2CCOCC2)cc(COCc2ccccc2)c2cccnc12	11*	i	i	i	CHO-K1 Tl ctr=-18;KCNQ1 pot spec=-25;KCNQ2 pot conf=26*;Kir21 spec=-41;KCNQ2 W236L MoA=i
O=C1NC(c2ccccc2)=C(c2nc3ccccc3s2)C(c2ccc(F)cc2)N1 (stereo not given)	8.7*	i	i	i	CHO-K1 Tl ctr=74*;KCNQ1 pot spec=-2;KCNQ2 pot conf=21*;Kir21 spec=-28;KCNQ2 W236L MoA=34%*
Cc1cc(C)nc(SCCCNCc2ccc(Br)cc2)n1	0.38	i	45%*	i
COc1cccc(NC(=O)c2ccc(NC(=O)C(C)(C)C)cc2)c1	1.2	i	nt	nt
S=C(NCc1cccs1)Nc1ccccc1	0.61	i	nt	nt
CC(C(=O)N1CCCCCC1)c1ccc([N+](=O)[O-])cc1 (stereo not given)	0.87	i	nt	nt
O=[N+]([O-])c1ccc(S(=O)(=O)c2ccccc2)nc1	-5.9	-5.9*	i	70%*
Cc1cc(C)c2cc(C#N)c(N3CCCN(C(=S)NCCCN(C)C)CC3)nc2c1	nt	i	50%*	i
Cc1cc(C)c2ccc(/C=N/O)nc2c1O	12*	i	i	i	CHO-K1 Tl ctr=147*;KCNQ1 pot spec=12*;KCNQ2 pot conf=-3;Kir21 spec=-17;KCNQ2 W236L MoA=i
Fc1ccc(CNCCC(Cc2ccccc2)c2ccco2)cc1 (stereo not given)	nt	i	18%*	70%*
CSc1ccc(/C=N/NC(=O)c2cccs2)cc1	14*	i	i	i	CHO-K1 Tl ctr=11*;KCNQ1 pot spec=-4;KCNQ2 pot conf=-20;Kir21 spec=-29
O=C(NC1CCCCCCC1)c1ccc(Br)o1	3.6	i	nt	nt
CC(C)On1c(SCC(=O)N(C)C)nc2ccccc2c1=O	0.94	i	nt	nt
CCCn1c(=O)c(C(=O)NCc2cccnc2)c(O)c2ccccc21	nt	i	nt	nt
COc1ccc(C2C(C#N)=C(N)N(c3sc4c(c3C#N)CCCC4)C3=C2C(=O)CC(C)(C)C3)cc1 (stereo not given)	nt	i	nt	nt
Cc1ccc2c(c1)cc(CN(CCc1ccccc1)C(=O)N1CCOCC1)c1nnnn12	nt	i	nt	nt
Cc1ccc(NC(=O)C2CCN(S(=O)(=O)c3c(C)n[nH]c3C)CC2)c(C)c1	1.8	i	nt	nt
N#C/C(=C1/C(=O)Nc2ccc(Br)cc21)c1ccccn1	0.65	i	nt	nt
Cc1cccc(/N=C/c2nc(-c3ccccc3Br)oc2O)n1	nt	i	nt	nt
O=c1[nH]cnc2scc(-c3ccccc3)c12	nt	i	nt	nt
O=C(Nc1nc(-c2ccc(-c3ccccc3)cc2)cs1)c1cc([N+](=O)[O-])ccc1N1CCOCC1	0.52	i	nt	nt
CCCCc1ccc(NC(=O)CC(C)C)cc1	7.4*	i	i	280%*	CHO-K1 Tl ctr=-19;KCNQ1 pot spec=-2;KCNQ2 pot conf=94*;Kir21 spec=-21;KCNQ2 W236L MoA=i
Cc1ccc(O)c(C(=O)CC(=O)c2ccc(Cl)cc2)c1	6.2*	i	i	i	CHO-K1 Tl ctr=-9;KCNQ1 pot spec=-18;KCNQ2 pot conf=-11;Kir21 spec=-34
O=C1C(Cl)=C(N2CCC(C(=O)O)CC2)C(=O)c2ccccc21	nt	i	nt	nt
